Experimental findings from paper PMC9911399, “Two distinct binding modes provide the RNA-binding protein RbFox with extraordinary sequence specificity” are described below.

Changes are numbered by the printed parent chain; changes in the protein carry UniProt numbers. The full ranking holds about 16,000 sequences; the median of “ka relative to ugcaugu” is about 0.096, and the highest 2% start at about 0.35. The sample holds the highest values, similar sequences and a random draw of the others, so the mix is not that of the screen.

B1: CCUUUUU (DNA:RNA)
RNA: GGGAGACCGGAAUUCAGAUUGUCCCCUUUUUUUAAAUCCCGUCGUAGCCACCA
DNA 1: CAATCTGAATTCCGGTCTCCC
DNA 2: TGGTGGCTACGACGGGATT
B2: CGCACUG (DNA:RNA)
RNA: B1 RNA with C26G, U27C, U28A, U29C, U31G
DNA 1: CAATCTGAATTCCGGTCTCCC
DNA 2: TGGTGGCTACGACGGGATT
B3: GUAUUUU (DNA:RNA)
RNA: B1 RNA with C25G, C26U, U27A
DNA 1: CAATCTGAATTCCGGTCTCCC
DNA 2: TGGTGGCTACGACGGGATT
B4: AGGGGGA (DNA:RNA)
RNA: GGGAGACCGGAAUUCAGAUUGUCCAGGGGGAUUAAAUCCCGUCGUAGCCACCA
DNA 1: CAATCTGAATTCCGGTCTCCC
DNA 2: TGGTGGCTACGACGGGATT
B5: AGGAUUG (DNA:RNA)
RNA: B4 RNA with G28A, G29U, G30U, A31G
DNA 1: CAATCTGAATTCCGGTCTCCC
DNA 2: TGGTGGCTACGACGGGATT
B6: AGGAGGA (DNA:RNA)
RNA: B4 RNA with G28A
DNA 1: CAATCTGAATTCCGGTCTCCC
DNA 2: TGGTGGCTACGACGGGATT
B7: AGGAUGU (DNA:RNA)
RNA: B4 RNA with G28A, G29U, A31U
DNA 1: CAATCTGAATTCCGGTCTCCC
DNA 2: TGGTGGCTACGACGGGATT
B8: AGGAAUC (DNA:RNA)
RNA: B4 RNA with G28A, G29A, G30U, A31C
DNA 1: CAATCTGAATTCCGGTCTCCC
DNA 2: TGGTGGCTACGACGGGATT
B9: AGGAAUG (DNA:RNA)
RNA: B4 RNA with G28A, G29A, G30U, A31G
DNA 1: CAATCTGAATTCCGGTCTCCC
DNA 2: TGGTGGCTACGACGGGATT
B10: ACCAGGA (DNA:RNA)
RNA: B4 RNA with G26C, G27C, G28A
DNA 1: CAATCTGAATTCCGGTCTCCC
DNA 2: TGGTGGCTACGACGGGATT
B11: AGGGAUG (DNA:RNA)
RNA: B4 RNA with G29A, G30U, A31G
DNA 1: CAATCTGAATTCCGGTCTCCC
DNA 2: TGGTGGCTACGACGGGATT
B12: AGGAGAC (DNA:RNA)
RNA: B4 RNA with G28A, G30A, A31C
DNA 1: CAATCTGAATTCCGGTCTCCC
DNA 2: TGGTGGCTACGACGGGATT
B13: UACUCAU (DNA:RNA)
RNA: B1 RNA with C25U, C26A, U27C, U29C, U30A
DNA 1: CAATCTGAATTCCGGTCTCCC
DNA 2: TGGTGGCTACGACGGGATT
B14: CUACUCU (DNA:RNA)
RNA: B1 RNA with C26U, U27A, U28C, U30C
DNA 1: CAATCTGAATTCCGGTCTCCC
DNA 2: TGGTGGCTACGACGGGATT
B15: ACAGGAC (DNA:RNA)
RNA: B4 RNA with G26C, G27A, G30A, A31C
DNA 1: CAATCTGAATTCCGGTCTCCC
DNA 2: TGGTGGCTACGACGGGATT
B16: GGGAGUU (DNA:RNA)
RNA: B4 RNA with A25G, G28A, G30U, A31U
DNA 1: CAATCTGAATTCCGGTCTCCC
DNA 2: TGGTGGCTACGACGGGATT
B17: CUCGGGU (DNA:RNA)
RNA: B4 RNA with A25C, G26U, G27C, A31U
DNA 1: CAATCTGAATTCCGGTCTCCC
DNA 2: TGGTGGCTACGACGGGATT
B18: AACUACA (DNA:RNA)
RNA: B4 RNA with G26A, G27C, G28U, G29A, G30C
DNA 1: CAATCTGAATTCCGGTCTCCC
DNA 2: TGGTGGCTACGACGGGATT
B19: GCUCAGC (DNA:RNA)
RNA: B1 RNA with C25G, U28C, U29A, U30G, U31C
DNA 1: CAATCTGAATTCCGGTCTCCC
DNA 2: TGGTGGCTACGACGGGATT
B20: GGGUUGU (DNA:RNA)
RNA: B4 RNA with A25G, G28U, G29U, A31U
DNA 1: CAATCTGAATTCCGGTCTCCC
DNA 2: TGGTGGCTACGACGGGATT
B21: GGGGGGU (DNA:RNA)
RNA: B4 RNA with A25G, A31U
DNA 1: CAATCTGAATTCCGGTCTCCC
DNA 2: TGGTGGCTACGACGGGATT
B22: GUCCGGG (DNA:RNA)
RNA: B4 RNA with A25G, G26U, G27C, G28C, A31G
DNA 1: CAATCTGAATTCCGGTCTCCC
DNA 2: TGGTGGCTACGACGGGATT
B23: GGGUUUU (DNA:RNA)
RNA: B1 RNA with C25G, C26G, U27G
DNA 1: CAATCTGAATTCCGGTCTCCC
DNA 2: TGGTGGCTACGACGGGATT
B24: GGGUUUG (DNA:RNA)
RNA: B1 RNA with C25G, C26G, U27G, U31G
DNA 1: CAATCTGAATTCCGGTCTCCC
DNA 2: TGGTGGCTACGACGGGATT
B25: GUCGGGU (DNA:RNA)
RNA: B4 RNA with A25G, G26U, G27C, A31U
DNA 1: CAATCTGAATTCCGGTCTCCC
DNA 2: TGGTGGCTACGACGGGATT

This experiment concerns the target T1, RBFOX1 RRM RbFoxmut (Fox-RRM*) (Homo sapiens, UniProt Q9NWB1 109-208, R118D;E147R;N151S;E152T).
T1 sequence: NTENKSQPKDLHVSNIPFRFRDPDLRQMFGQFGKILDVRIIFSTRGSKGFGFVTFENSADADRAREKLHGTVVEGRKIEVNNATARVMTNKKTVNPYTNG
Briefly: EMSA; HiTS-Eq, 1 nM pool, 10 min; buffer printed only for the single-RNA assays: 10 mM Tris pH 7.5, 150 mM NaCl, 3.4 mM EDTA, 0.001% NP-40, 30 C. To be noted: tags: His6 N-terminal (pET28a); label: 5' 32P. Summed up: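 Purified RbFox RRM, wild type or mutant, was incubated for 10 min in 50 µL with 1 nM of a 5′-radiolabelled RNA pool carrying 7 randomized nucleotides, whose flanks were annealed to DNA oligonucleotides, over a series of increasing protein concentrations. Unbound RNA was resolved on 8% native PAGE, cut out, reverse-transcribed, barcoded by PCR and sequenced on an Illumina HiSeq 2500. Relative association constants were derived from changes in read counts for each RNA species versus the control reaction and normalised to the cognate motif.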
Background: In EMSA bound probe runs differently from free probe, usually more slowly.
For B1, the binding signal was 0.0758 KA relative to UGCAUGU.

For B2, the binding signal is 0.125 KA relative to UGCAUGU.

As to B3, the binding signal was 0.118 KA relative to UGCAUGU.

B4: the binding signal is 0.149 KA relative to UGCAUGU.

With B5, the binding signal was 0.583 KA relative to UGCAUGU.

In the case of B6, the binding signal was 0.084 KA relative to UGCAUGU.

Turning to B7, the binding signal is 0.339 KA relative to UGCAUGU.

In the case of B8, the binding signal was 0.261 KA relative to UGCAUGU.

As to B9, the binding signal was 1.4 KA relative to UGCAUGU.

For B10, the binding signal was 0.0755 KA relative to UGCAUGU.

With B11, the binding signal was 0.476 KA relative to UGCAUGU.

As for B12, the binding signal was 0.0904 KA relative to UGCAUGU.

For B13, the binding signal was 0.0982 KA relative to UGCAUGU.

For the molecule B14, the binding signal was 0.0641 KA relative to UGCAUGU.

B15: the binding signal is 0.0906 KA relative to UGCAUGU.

Turning to B16, the binding signal was 0.09 KA relative to UGCAUGU.

Regarding B17, the binding signal was 0.0903 KA relative to UGCAUGU.

On to B18, for which the binding signal is 0.121 KA relative to UGCAUGU.

On to B19, for which the binding signal is 0.0895 KA relative to UGCAUGU.

Turning to B20, the binding signal was 0.448 KA relative to UGCAUGU.

B21: the binding signal is 0.0952 KA relative to UGCAUGU.

With B22, the binding signal was 0.0861 KA relative to UGCAUGU.

Regarding B23, the binding signal is 0.0749 KA relative to UGCAUGU.

In the case of B24, the binding signal is 0.741 KA relative to UGCAUGU.

Regarding B25, the binding signal was 0.132 KA relative to UGCAUGU.
